Source: PubChem (National Center for Advancing Translational Sciences (NCATS))
The list is not random: actives were taken first. Their share in the collection is about 10%.
SARS PLpro yeast-1 = qHTS of Yeast-based Assay for SARS-CoV PLP. S. cerevisiae expressing SARS-CoV PLpro, growth rescue. 330,000 compounds, 0.19% hits. Potency, µM (doses to about 32.9 µM), usual class: activators; calls by dose curve; also: nearly all actives have a fitted effect of over 55% in size
Pf growth 48h = Primary qHTS for delayed death inhibitors of the malarial parasite plastid, 48 hour incubation | 310,000 compounds, 5.9% hits | P. falciparum luciferase growth in erythrocytes, 48 h | Potency, µM (top dose mostly 28.7 µM), hits mostly inhibitors | AID 504832, 2011
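Firefly luciferase activity from engineered P. falciparum reports growth; inhibitors lower the luminescent signal. Cultures contained 2% hematocrit erythrocytes at 0.1% final parasitemia.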
Pf growth 96h = Primary qHTS for delayed death inhibitors of the malarial parasite plastid, 96 hour incubation; 320,000 compounds, 6.9% hits; Potency, µM (top dose mostly 28.7 µM), most hits filed as inhibitors; P. falciparum luciferase reporter growth, 96 h
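Compounds incubated with erythrocytes infected by luciferase-expressing P. falciparum (2% hematocrit, 0.05% parasitemia final) for 96 hours, 37 C in 5% CO2. Growth inhibition scored as decreased luciferase luminescence.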
NS1 function inh = qHTS Assay for Inhibitors of Influenza NS1 Protein Function; AID 2326, 2010; Potency, µM (doses to about 46.1 µM); 270,000 compounds, 0.4% hits; calls by dose curve; also: actives are rising curves; nearly all actives have a fitted effect of over 50% in size
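A cell-based growth assay was used: compounds that relieve NS1-induced slow growth of budding yeast raise OD600. Assay medium was yeast nitrogen base with ammonium sulphate and -URA supplement, pH 6.0, with 2% galactose.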
SARS PLpro yeast-2 = qHTS of Yeast-based Assay for SARS-CoV PLP: Hit Validation. shares compounds with SARS PLpro yeast-1. yeast expressing SARS-CoV PLpro, growth phenotype rescue. calls only. 1,000 compounds, 19% hits; call rule not given here
Each line names hits and unclear results; the compound was inactive in the other large screens (follow-up assays come after a bar, where shown). Unless noted, calls follow the shape of the dose curve; as a rule, active = well fitted inhibition curve with a large enough effect; inconclusive = small, poorly fitted or top-dose-only effect, or another doubt; inactive = no such curve, though single readings can be large or run the other way.

CCOc1ccc(CCNC(=O)c2c(C)nn(-c3ccccc3)c2Cl)cc1OCC	none
Cc1ccc(N=C2NC(=O)/C(=C\c3cccs3)S2)cc1C	SARS PLpro yeast-1 inconclusive, Pf growth 96h inconclusive | SARS PLpro yeast-2 inactive
Cc1cc(C)cc(NC(=S)Nc2ccccn2)c1	SARS PLpro yeast-1 3.16µM, Pf growth 96h inconclusive | SARS PLpro yeast-2 active
Cc1ccc(Cn2nnc3c(=O)[nH]c(C4CCN(S(=O)(=O)Cc5ccccc5)CC4)nc32)cc1	Pf growth 48h inconclusive
O=C(COc1ccccc1)Nc1ccc(S(=O)(=O)N2CCCCCC2)cc1	Pf growth 96h inconclusive (no result: Pf growth 48h)
CCN(CC)S(=O)(=O)c1cccc(C(=O)N/N=C(\C)c2ccc(O)cc2O)c1	SARS PLpro yeast-1 3.55µM, Pf growth 96h inconclusive (no result: NS1 function inh) | SARS PLpro yeast-2 inactive
O=C(CSc1nnc(-c2ccccc2)n1Cc1ccccc1)NNC(=O)c1ccccc1O	SARS PLpro yeast-1 5.01µM | SARS PLpro yeast-2 inactive
COc1ccccc1/C=C1\SC(=S)N(CCC(=O)NC2=NCCS2)C1=O	SARS PLpro yeast-1 3.98µM | SARS PLpro yeast-2 inactive
CCOC(=O)N1CCN(C(=O)c2cccn3c(=O)c4cc(Br)ccc4nc23)CC1	none (no result: NS1 function inh)
COCCN1C(=O)C(=O)/C(=C(/O)c2ccc(S(=O)(=O)N3CCCCC3)cc2)C1c1ccc(O)c(OC)c1 (configuration not stated)	none
COc1ccc(C(=O)OCCN2CCCCC2)cc1	Pf growth 96h inconclusive (no result: NS1 function inh)
CNC[C@H]1Oc2c(NS(=O)(=O)c3ccccc3)cccc2C(=O)N([C@H](C)CO)C[C@@H]1C	SARS PLpro yeast-1 10µM (no result: Pf growth 48h, Pf growth 96h, NS1 function inh) | SARS PLpro yeast-2 inactive
COc1cc(OC)c2c(-c3ccccc3)cc(=O)oc2c1C(CCN1CCOCC1)c1ccc2c(c1)OCO2 (configuration not stated)	none (no result: Pf growth 48h, Pf growth 96h, NS1 function inh)
Cc1ccc2nsnc2c1NC(=O)c1cncc(Br)c1	none (no result: NS1 function inh)
C(=N\NC(=Nc1ccccc1)c1ccccn1)/c1ccccn1	SARS PLpro yeast-1 inconclusive, Pf growth 48h inconclusive | SARS PLpro yeast-2 inconclusive
Cc1ccc(S(=O)(=O)NCCC(=O)NCCc2ccc(S(N)(=O)=O)cc2)cc1C	none (no result: Pf growth 48h, Pf growth 96h, NS1 function inh)
COc1cccc(/C=N/NC(=O)CSc2ccccc2C)c1O	SARS PLpro yeast-1 22.4µM, Pf growth 48h inconclusive | SARS PLpro yeast-2 active
Cn1c(SCC(=O)NNC(=O)c2ccccc2O)nnc1-c1ccccc1	SARS PLpro yeast-1 inconclusive
O=C(N/N=C/C1CC=CCC1)c1ccc(Cl)cc1O (configuration not stated)	SARS PLpro yeast-1 11.2µM, Pf growth 96h 2.33µM | SARS PLpro yeast-2 inactive
CCOc1ccc(-c2c(C(=O)N/N=C/c3ccc(OC)cc3)nnn2-c2nonc2N)cc1	SARS PLpro yeast-1 20µM | SARS PLpro yeast-2 inactive
Cc1ccc([N+](=O)[O-])cc1NC(=O)CSc1nnc(C)n1CC1CCCO1 (configuration not stated)	none
CCOC(=O)c1c(C)[nH]c(C)c1S(=O)(=O)N(C)CC(=O)NCc1ccc(F)cc1	none
CCN(CC)S(=O)(=O)c1cccc(C(=O)N/N=C/c2ccc(O)c(O)c2O)c1	SARS PLpro yeast-1 5.01µM | SARS PLpro yeast-2 active
COc1ccc(NC(=O)N(C)C[C@H]2Oc3c(NC(=O)C4CC4)cccc3C(=O)N([C@H](C)CO)C[C@@H]2C)cc1	SARS PLpro yeast-1 inconclusive (no result: Pf growth 48h, Pf growth 96h, NS1 function inh) | SARS PLpro yeast-2 inactive
CC(C)c1ccc(C(CC(=O)O)N2Cc3ccccc3C2=O)cc1 (configuration not stated)	none
CC1CC(C)(C)NC(=S)N1CC(=O)N(C)Cc1ccccc1 (configuration not stated)	SARS PLpro yeast-1 inconclusive | SARS PLpro yeast-2 inactive
COc1cc(C(c2oc(CO)cc(=O)c2O)c2oc(CO)cc(=O)c2O)cc(OC)c1OC	SARS PLpro yeast-1 inconclusive, Pf growth 96h inconclusive (no result: NS1 function inh) | SARS PLpro yeast-2 inactive
CC(CC(=O)Nc1ccc(F)c([N+](=O)[O-])c1)c1ccccc1 (configuration not stated)	SARS PLpro yeast-1 inconclusive | SARS PLpro yeast-2 inactive
CC1(C)Cc2c(C#N)c(NCc3ccco3)nc(-c3ccco3)c2CO1	SARS PLpro yeast-1 inconclusive (no result: Pf growth 96h) | SARS PLpro yeast-2 inactive
COc1ccc(CNC(=O)C[C@H]2C[C@H](C(=O)N3CCOCC3)[C@@]3(CCC4CCCC4)c4[nH]c5cc(CCC(=O)N(C)C)ccc5c4CCN3C2=O)cc1OC	SARS PLpro yeast-1 inconclusive (no result: Pf growth 48h, Pf growth 96h, NS1 function inh) | SARS PLpro yeast-2 inactive
Cc1cc(Cl)ccc1NC(=S)Nc1ccccn1	SARS PLpro yeast-1 5.01µM | SARS PLpro yeast-2 active
Cc1nn(-c2ccccc2)c(C)c1/C=N/NC(=O)CSc1nnc(SCc2ccccc2Cl)s1	SARS PLpro yeast-1 inconclusive, Pf growth 96h inconclusive | SARS PLpro yeast-2 active
O=c1cc(CN2CCC3(CC2)OCCO3)c2c(ccc3ccccc32)o1	Pf growth 48h inconclusive (no result: Pf growth 96h)
CC(C)(CN)SCc1ccccc1	none (no result: SARS PLpro yeast-1, Pf growth 48h, Pf growth 96h)
NC(=O)c1ccc(SCC(=O)OCC(=O)NCC2CCCCC2)c([N+](=O)[O-])c1	none (no result: NS1 function inh)
CCOC(=O)C(CC)/C(C)=N\NC(=O)c1ccccc1O (configuration not stated)	SARS PLpro yeast-1 6.31µM | SARS PLpro yeast-2 inactive
COc1cccc(OCc2cc(C(=O)N(C)C3CCOCC3)no2)c1	none
CCC1CCC2(CC1)NNC(=S)NN2	SARS PLpro yeast-1 8.91µM, Pf growth 96h inconclusive (no result: Pf growth 48h) | SARS PLpro yeast-2 inactive
COc1ccc(C(c2oc(CO)cc(=O)c2O)c2oc(CO)cc(=O)c2O)cc1	SARS PLpro yeast-1 4.47µM, Pf growth 96h inconclusive | SARS PLpro yeast-2 active
Cc1nc(NCc2ccco2)c(C#N)c2c1COC(C)(C)C2	Pf growth 96h inconclusive
CN(C)C(=O)CCc1ccc2c3c([nH]c2c1)[C@]1(CCC2CCCC2)[C@@H](C(=O)N2CCOCC2)C[C@H](CC(=O)NCCN2CCOCC2)C(=O)N1CC3	none (no result: Pf growth 48h, Pf growth 96h, NS1 function inh)
CC1CCc2ccccc2N1C(=N)N(C)C (configuration not stated)	none
COc1cccc(/C=N/NC(=O)c2c(C)nc3ccc(Br)cn23)c1O	SARS PLpro yeast-1 inconclusive, Pf growth 48h 11.7µM (no result: NS1 function inh) | SARS PLpro yeast-2 inactive
Cc1ccc(CN2C(=O)c3ccccc3NC2c2cc(Br)ccc2O)cc1 (configuration not stated)	Pf growth 48h inconclusive, Pf growth 96h inconclusive
O=C(CCn1c(=O)oc2ccccc21)NC1=NCCS1	SARS PLpro yeast-1 inconclusive, Pf growth 96h inconclusive | SARS PLpro yeast-2 inactive
COc1cccc(/C=N/NC(=O)N/N=C/c2cccc(OC)c2O)c1O	Pf growth 48h inconclusive, Pf growth 96h inconclusive
CCOCCCNc1nc(C(F)(F)F)nc2c1nnn2Cc1ccccc1Cl	none
O=C(CSc1nnc(-c2ccccc2O)n1Cc1ccccc1)NNC(=O)c1ccccc1O	SARS PLpro yeast-1 6.31µM | SARS PLpro yeast-2 active
CN(CC(=O)Nc1ccc(F)cc1)C(=O)COC(=O)c1ccc(-c2ccccc2)cc1	none (no result: NS1 function inh)
COc1cccc(/C=N/NC(=O)c2nc(-c3ccccc3)cc(-c3ccccc3)n2)c1O	SARS PLpro yeast-1 11.2µM, NS1 function inh inconclusive | SARS PLpro yeast-2 active
CCCOc1ccc(-c2c(C(=O)N/N=C/c3ccc(OC)cc3)nnn2-c2nonc2N)cc1	none
COc1cccc(/C=N/NC(=O)C(C)n2nc(C)c([N+](=O)[O-])c2C)c1O (configuration not stated)	SARS PLpro yeast-1 11.2µM, Pf growth 48h inconclusive, Pf growth 96h inconclusive | SARS PLpro yeast-2 inactive
